Results published in the supplement of paper PMC11732987, “Enantioselective OTUD7B fragment discovery through chemoproteomics screening and high-throughput optimisation” (Communications Chemistry, 2025).

Tests used:
Test in all cases: log2 ratio of Biotin-Ahx-Ub-VS probe labelling (fragment/DMSO); higher = less target engagement (more negative = stronger competition), active = hit call of the paper (q ≤ 0.05, log2 ratio ≤ -1)
Details in all cases: compound concentration: 200 uM; treatment time: 3 h
USP42 = molecular target: T1, USP42 (UniProt Q9H9J4)
T1 sequence (whole entry): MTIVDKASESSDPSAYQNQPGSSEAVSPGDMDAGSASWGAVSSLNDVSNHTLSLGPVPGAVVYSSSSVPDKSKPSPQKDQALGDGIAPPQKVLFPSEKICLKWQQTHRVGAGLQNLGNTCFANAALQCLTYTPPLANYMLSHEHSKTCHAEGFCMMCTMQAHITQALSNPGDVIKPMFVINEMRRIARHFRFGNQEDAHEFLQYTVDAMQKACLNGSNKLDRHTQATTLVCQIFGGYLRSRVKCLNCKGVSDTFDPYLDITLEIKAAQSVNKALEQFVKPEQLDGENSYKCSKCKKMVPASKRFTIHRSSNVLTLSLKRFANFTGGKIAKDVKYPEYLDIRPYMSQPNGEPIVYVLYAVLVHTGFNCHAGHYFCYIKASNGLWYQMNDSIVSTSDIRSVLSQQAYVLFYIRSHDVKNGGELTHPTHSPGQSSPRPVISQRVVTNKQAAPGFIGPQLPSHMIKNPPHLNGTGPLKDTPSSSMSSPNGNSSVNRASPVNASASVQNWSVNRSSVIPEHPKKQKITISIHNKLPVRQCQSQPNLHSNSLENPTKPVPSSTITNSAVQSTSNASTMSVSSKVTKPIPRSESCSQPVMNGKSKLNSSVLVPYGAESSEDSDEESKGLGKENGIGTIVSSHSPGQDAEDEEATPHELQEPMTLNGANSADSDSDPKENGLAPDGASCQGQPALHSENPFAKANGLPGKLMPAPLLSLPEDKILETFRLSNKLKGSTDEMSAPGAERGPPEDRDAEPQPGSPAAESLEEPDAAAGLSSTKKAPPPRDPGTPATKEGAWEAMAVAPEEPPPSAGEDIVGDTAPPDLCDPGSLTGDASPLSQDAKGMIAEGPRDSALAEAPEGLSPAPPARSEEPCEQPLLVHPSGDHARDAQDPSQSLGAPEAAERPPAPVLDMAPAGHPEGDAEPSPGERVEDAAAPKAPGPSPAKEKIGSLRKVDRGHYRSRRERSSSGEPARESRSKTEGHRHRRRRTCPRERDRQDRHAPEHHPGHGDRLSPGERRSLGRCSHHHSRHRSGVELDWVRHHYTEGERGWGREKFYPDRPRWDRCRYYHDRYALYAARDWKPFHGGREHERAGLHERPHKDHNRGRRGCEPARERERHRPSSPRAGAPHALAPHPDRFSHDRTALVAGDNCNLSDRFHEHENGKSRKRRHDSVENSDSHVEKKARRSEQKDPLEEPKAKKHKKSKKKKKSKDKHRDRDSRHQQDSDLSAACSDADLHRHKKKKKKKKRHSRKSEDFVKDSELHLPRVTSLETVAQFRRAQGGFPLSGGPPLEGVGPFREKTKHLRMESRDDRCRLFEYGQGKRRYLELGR
In short: (§1)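 Fragment (200 µM) or vehicle was incubated for 3 h with triplicate HEK293T lysate samples of 495 µg, which were then treated with Biotin-Ahx-Ub-VS at 0.5 µM final for 1 h. Labelled DUBs were enriched on NeutrAvidin, digested with LysC and trypsin, and analysed by diaPASEF LC-MS/MS. Values are average log2 fragment/vehicle ratios from an unpaired t-test on global-median-normalised Spectronaut label-free quantities, using proteins with ≥2 unique peptides.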

USP46 = USP46 (UniProt P62068)
USP46, sequence (P62068 whole entry): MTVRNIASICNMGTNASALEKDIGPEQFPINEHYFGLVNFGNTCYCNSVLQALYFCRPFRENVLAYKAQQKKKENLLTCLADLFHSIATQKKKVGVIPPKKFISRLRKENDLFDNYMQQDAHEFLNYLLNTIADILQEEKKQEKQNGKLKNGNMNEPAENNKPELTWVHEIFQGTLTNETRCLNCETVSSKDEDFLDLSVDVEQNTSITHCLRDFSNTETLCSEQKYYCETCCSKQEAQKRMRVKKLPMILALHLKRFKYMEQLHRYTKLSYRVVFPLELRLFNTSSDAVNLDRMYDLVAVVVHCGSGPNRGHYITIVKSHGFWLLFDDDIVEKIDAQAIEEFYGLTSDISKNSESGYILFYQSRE
In short: as §1

USP47 = molecular target: T2, USP47 (UniProt Q96K76)
T2 sequence (whole entry): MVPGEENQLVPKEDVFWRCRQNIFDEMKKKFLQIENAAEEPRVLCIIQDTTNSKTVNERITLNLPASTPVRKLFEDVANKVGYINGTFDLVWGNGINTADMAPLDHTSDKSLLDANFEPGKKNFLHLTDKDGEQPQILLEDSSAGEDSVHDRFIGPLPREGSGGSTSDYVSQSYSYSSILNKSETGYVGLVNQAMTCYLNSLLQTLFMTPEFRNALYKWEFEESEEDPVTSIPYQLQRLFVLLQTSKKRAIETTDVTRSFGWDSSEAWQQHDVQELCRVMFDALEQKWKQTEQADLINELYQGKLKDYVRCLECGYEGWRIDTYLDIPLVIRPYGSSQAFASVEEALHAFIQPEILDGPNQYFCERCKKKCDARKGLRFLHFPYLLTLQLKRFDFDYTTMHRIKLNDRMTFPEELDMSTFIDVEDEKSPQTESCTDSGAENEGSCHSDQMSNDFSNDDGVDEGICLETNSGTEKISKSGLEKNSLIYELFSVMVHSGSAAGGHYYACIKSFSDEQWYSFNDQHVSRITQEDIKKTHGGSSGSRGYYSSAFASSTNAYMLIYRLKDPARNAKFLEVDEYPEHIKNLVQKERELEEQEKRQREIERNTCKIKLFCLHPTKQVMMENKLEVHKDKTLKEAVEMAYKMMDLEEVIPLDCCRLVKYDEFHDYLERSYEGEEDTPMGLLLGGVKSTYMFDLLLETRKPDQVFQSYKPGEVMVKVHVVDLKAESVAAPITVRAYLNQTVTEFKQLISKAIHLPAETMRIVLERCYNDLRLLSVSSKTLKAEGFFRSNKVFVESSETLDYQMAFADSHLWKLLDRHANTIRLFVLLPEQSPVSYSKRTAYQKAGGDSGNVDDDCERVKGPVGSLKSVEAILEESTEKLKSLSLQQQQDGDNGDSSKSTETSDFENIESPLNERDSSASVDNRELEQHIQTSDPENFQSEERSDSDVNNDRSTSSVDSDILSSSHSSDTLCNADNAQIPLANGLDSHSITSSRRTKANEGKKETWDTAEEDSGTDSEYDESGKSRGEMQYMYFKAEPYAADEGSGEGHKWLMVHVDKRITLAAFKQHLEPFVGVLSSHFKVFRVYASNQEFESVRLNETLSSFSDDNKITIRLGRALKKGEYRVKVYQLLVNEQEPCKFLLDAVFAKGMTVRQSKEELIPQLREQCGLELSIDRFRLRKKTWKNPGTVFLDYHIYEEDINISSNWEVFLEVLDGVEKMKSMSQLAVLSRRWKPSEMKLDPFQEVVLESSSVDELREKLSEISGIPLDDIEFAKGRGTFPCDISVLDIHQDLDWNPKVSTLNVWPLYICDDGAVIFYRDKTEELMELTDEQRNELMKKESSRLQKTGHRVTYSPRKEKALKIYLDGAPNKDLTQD
In short: as §1

USP48 = molecular target: T3, USP48 (UniProt Q86UV5)
T3 sequence (whole entry): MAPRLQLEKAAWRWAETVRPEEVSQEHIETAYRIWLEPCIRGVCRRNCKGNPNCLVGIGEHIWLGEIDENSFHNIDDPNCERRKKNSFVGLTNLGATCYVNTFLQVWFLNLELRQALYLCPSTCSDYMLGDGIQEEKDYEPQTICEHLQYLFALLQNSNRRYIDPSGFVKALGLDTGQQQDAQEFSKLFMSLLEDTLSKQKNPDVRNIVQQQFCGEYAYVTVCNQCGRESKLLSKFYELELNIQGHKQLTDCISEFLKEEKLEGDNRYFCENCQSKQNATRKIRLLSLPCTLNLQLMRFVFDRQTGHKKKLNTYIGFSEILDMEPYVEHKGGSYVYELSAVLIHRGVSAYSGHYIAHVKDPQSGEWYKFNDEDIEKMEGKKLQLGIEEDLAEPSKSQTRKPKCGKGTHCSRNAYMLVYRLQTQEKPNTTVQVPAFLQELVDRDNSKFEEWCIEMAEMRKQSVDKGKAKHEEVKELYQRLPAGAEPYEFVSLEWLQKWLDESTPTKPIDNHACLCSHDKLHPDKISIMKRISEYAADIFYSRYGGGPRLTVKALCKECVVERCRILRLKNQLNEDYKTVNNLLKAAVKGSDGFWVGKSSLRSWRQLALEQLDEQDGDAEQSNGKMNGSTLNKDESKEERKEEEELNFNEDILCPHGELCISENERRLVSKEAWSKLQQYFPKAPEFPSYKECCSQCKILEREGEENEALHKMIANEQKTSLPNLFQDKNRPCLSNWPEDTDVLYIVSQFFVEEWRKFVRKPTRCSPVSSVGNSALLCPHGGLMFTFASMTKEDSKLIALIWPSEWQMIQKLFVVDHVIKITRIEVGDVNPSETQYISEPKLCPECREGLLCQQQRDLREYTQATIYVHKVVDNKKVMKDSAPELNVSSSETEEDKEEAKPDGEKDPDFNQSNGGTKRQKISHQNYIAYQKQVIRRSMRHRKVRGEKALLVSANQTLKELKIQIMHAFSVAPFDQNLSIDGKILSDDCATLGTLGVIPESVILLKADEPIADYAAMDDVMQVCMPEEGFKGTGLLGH
In short: as §1

USP5 = molecular target: T4, USP5 (UniProt P45974)
T4 sequence (whole entry): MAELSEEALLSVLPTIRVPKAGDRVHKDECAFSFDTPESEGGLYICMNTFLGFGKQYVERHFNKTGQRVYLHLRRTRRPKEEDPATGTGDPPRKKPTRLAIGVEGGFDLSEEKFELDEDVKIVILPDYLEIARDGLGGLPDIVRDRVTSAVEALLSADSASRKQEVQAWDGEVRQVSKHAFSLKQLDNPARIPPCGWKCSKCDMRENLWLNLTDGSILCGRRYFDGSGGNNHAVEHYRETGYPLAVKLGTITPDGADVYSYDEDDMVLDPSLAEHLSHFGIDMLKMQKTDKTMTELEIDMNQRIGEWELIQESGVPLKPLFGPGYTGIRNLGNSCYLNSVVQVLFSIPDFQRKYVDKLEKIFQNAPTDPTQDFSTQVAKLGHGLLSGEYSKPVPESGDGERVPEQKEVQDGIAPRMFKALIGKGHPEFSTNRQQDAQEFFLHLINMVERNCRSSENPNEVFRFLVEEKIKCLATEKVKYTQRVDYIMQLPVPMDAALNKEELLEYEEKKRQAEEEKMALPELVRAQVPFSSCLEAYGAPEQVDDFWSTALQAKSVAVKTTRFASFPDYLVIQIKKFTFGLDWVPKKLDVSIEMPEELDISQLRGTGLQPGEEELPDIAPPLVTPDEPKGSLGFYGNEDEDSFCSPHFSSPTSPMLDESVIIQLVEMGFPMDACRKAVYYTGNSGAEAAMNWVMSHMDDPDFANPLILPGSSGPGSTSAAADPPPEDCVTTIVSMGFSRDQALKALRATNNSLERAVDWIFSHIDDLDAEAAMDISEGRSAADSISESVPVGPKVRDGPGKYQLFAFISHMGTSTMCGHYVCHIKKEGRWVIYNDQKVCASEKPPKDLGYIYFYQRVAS
In short: as §1

USP54 = USP54 (UniProt Q70EL1)
USP54, sequence (Q70EL1 whole entry): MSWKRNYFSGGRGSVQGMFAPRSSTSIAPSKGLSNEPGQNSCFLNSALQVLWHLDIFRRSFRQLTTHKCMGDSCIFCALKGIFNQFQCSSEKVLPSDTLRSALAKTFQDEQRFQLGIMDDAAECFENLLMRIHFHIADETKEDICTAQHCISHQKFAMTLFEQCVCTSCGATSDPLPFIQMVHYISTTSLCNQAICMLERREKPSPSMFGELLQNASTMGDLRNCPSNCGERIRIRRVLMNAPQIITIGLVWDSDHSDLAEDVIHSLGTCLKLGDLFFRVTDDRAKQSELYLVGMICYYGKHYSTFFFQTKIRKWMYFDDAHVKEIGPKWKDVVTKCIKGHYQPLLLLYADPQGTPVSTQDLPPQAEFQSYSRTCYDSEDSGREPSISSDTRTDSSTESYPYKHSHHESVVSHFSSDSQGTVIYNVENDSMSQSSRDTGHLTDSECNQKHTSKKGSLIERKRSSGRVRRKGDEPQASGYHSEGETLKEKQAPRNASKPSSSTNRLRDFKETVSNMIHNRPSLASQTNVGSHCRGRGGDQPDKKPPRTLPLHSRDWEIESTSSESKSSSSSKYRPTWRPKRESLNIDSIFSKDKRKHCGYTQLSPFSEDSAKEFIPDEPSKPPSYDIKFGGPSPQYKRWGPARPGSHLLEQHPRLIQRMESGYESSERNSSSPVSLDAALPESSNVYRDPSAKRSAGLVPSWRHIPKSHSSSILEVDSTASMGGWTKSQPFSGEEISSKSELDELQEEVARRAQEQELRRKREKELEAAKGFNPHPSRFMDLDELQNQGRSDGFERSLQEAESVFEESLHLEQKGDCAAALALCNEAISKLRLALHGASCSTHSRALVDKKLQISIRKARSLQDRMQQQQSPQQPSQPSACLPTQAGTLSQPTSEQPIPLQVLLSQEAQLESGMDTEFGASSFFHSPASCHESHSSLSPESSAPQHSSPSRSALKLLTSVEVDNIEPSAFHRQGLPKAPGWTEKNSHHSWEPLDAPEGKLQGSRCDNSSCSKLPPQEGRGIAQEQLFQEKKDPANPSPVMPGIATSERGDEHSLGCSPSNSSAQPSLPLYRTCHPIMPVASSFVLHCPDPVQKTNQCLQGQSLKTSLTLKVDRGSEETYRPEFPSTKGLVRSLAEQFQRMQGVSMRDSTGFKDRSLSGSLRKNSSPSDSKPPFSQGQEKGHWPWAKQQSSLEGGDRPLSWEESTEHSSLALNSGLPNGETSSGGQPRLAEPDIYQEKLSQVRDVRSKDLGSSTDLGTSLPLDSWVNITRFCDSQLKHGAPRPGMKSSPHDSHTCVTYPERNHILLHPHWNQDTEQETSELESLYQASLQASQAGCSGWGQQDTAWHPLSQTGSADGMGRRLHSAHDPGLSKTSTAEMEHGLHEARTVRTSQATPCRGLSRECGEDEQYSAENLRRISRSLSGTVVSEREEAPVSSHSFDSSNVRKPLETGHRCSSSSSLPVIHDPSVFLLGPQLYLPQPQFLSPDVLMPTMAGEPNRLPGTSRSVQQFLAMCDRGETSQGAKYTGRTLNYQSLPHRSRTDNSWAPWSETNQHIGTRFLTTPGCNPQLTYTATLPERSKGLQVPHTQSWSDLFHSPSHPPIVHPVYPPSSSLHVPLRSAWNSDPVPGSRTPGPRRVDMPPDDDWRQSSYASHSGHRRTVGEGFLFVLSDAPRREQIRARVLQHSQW
In short: as §1

USP7 = USP7 (UniProt Q93009)
USP7, sequence (Q93009 whole entry, looked up): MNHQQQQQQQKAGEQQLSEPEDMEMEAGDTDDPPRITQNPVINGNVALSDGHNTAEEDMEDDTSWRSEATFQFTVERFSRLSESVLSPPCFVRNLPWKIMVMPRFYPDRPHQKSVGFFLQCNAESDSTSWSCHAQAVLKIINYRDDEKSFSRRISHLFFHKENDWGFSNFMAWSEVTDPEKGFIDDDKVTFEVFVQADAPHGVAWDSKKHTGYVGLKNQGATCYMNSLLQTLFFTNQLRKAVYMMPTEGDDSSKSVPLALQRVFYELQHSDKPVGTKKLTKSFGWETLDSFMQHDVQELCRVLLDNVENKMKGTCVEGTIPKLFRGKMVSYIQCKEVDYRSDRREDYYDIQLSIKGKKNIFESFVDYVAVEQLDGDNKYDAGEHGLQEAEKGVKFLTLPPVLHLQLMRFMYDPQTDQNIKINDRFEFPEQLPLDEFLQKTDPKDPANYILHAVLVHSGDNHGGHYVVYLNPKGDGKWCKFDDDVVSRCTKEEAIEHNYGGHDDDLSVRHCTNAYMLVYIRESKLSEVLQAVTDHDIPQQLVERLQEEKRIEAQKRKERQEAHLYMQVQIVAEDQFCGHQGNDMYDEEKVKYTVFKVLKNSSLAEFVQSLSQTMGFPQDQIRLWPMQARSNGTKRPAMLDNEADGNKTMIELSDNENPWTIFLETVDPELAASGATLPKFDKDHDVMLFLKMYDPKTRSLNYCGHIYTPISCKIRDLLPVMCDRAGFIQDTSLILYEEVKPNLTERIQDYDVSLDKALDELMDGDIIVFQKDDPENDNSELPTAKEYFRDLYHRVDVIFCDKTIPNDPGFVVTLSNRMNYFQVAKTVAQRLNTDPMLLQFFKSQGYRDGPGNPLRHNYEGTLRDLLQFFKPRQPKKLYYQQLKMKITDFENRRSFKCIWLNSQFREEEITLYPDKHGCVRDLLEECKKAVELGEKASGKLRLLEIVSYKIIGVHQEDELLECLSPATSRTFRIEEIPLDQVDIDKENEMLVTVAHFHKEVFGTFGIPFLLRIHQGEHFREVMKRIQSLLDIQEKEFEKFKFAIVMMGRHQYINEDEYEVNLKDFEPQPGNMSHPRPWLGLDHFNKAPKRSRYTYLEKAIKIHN
In short: as §1

USP8 = molecular target: T5, USP8 (UniProt P40818)
T5 sequence (whole entry): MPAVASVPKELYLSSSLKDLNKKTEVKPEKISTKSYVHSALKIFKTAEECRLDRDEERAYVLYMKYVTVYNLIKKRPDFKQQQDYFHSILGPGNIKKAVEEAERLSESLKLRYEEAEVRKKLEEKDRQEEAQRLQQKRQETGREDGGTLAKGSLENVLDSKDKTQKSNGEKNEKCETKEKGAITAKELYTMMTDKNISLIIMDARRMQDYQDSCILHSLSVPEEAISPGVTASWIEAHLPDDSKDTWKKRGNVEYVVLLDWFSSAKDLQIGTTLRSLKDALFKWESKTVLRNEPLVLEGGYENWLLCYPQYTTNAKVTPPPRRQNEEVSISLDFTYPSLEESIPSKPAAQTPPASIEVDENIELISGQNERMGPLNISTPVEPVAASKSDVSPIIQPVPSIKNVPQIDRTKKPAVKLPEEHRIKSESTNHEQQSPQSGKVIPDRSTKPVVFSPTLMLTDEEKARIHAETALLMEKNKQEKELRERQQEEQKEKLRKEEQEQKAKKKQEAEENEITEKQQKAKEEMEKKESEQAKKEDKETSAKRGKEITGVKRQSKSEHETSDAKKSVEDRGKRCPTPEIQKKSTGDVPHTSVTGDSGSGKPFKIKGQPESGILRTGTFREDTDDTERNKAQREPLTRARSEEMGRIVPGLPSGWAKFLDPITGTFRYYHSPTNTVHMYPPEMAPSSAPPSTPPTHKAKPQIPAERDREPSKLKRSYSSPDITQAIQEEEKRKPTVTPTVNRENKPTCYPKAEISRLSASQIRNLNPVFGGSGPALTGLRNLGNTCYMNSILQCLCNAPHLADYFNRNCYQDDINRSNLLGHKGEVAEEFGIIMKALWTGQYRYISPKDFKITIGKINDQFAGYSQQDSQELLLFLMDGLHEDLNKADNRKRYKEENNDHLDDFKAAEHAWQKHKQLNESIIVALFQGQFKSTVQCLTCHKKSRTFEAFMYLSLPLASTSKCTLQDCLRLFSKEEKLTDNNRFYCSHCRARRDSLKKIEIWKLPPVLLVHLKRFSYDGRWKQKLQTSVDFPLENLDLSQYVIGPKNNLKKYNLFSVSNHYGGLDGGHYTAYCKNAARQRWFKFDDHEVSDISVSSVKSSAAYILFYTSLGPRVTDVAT
In short: as §1

Measured: log2 ratio of Biotin-Ahx-Ub-VS probe labelling

Cc1c(C#N)c(NC(=O)CCl)n(Cc2ccco2)c1C
inactive: USP42 0.0887 | USP46 -0.16 | USP47 -0.217 | USP48 -0.398 | USP5 -0.329 | USP54 -0.38 | USP7 -0.563 | USP8 -0.000142
